Measurements: PubChem BioAssay (EPA / NIEHS)
Records with an inconclusive call do not appear. Calls of active or inactive are those of the source. The calls were made as follows, unless noted: active = hit-call score of the fitted dose curve at least 0.9, where 1 is the maximum; inactive = score below 0.9.

Columns and labels:
[1] = CCTE_Shafer_MEA_acute_spike_number: CCTE's Neural Acute Assay for Total Number of Spikes, Shafer Lab (AID 2284008)
Summary of the method: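 Rat primary cortical neurons on 48-well MEA plates, DIV 13 or 15, at 37 C. 40 min baseline then 40 min with compound (0.03-40 uM); spikes detected at 8x rms noise, expressed as percent change from baseline.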

[2] = CCTE_Shafer_MEA_acute_firing_rate_mean: CCTE's Neural Acute Assay for Mean Firing Rate, Shafer Lab (AID 2284009);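 also: analyzed for loss of signal so actives lower firing rate relative to DMSO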
Summary of the method: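 Spontaneous spiking of primary rat cortical networks, DIV 13/15, 37 C. Compound 0.03-40 uM, n ≥3 wells; 40 min baseline vs 40 min treated. Endpoint fitted in loss-of-signal direction against DMSO.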

[3] = CCTE_Harrill_HTTr_Viability_MCF7: CCTE's 6-hour Cell Viability Assessment for the High-Throughput Transcriptomics (HTTr) Platform, in MCF-7 cells cultured in DMEM + 10% fetal bovine serum, Harrill Lab (AID 2284010)
Summary of the method: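 Read-out is propidium iodide gain of signal by high-content imaging, reflecting membrane integrity loss. Measurements are taken 6 h after dosing, eight concentrations per chemical, with DMSO serving as baseline for bidirectional curve fitting.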

[4] = CCTE_Harrill_HTTr_Apoptosis_MCF7: CCTE's 6-hour Apoptosis Assessment for the High-Throughput Transcriptomics (HTTr) Platform, in MCF-7 cells cultured in DMEM + 10% fetal bovine serum, Harrill Lab (AID 2284011)
Summary of the method: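 MCF-7 cells in DMEM + 10% FBS exposed 6 h to chemicals over an eight-point dilution series. Caspase-3/7 activation imaged by high-content CellEvent Green staining; fitted bidirectionally versus DMSO.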

[5] = CCTE_Harrill_HTTr_CellCount_MCF7: CCTE's Cell Proliferation Assessment for the High-Throughput Transcriptomics (HTTr) Platform, Harrill Lab (AID 2284012; active = hit-call score of the fitted dose curve at least 0.9, where 1 is the maximum;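 also: cells exposed to compound for six hours; intended direction is loss of nuclei count meaning fewer cells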)
Summary of the method: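 Cell count served as viability reporter: loss of Hoechst-stained nuclei, counted by high content imaging, marks decreased growth or survival. Exposure was 6 h in MCF-7 cells across eight concentrations, with DMSO as baseline.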

[6] = CCTE_Shafer_MEA_acute_burst_number: CCTE's Neural Acute Assay for Single-Electrode Bursts, Shafer Lab (AID 2284013)
Summary of the method: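 Burst totals were derived with adaptive spike detection (8x rms threshold) on filtered signals from rat cortical cultures; change relative to pre-treatment baseline after 40-min compound exposure (0.03-40 uM) was fitted in the negative direction against DMSO.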

[7] = CCTE_Shafer_MEA_acute_burst_duration_mean: CCTE's Neural Acute Assay for Mean Burst Duration, Shafer Lab (AID 2284014);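 also: hits are decreases in mean burst duration relative to DMSO controls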
Summary of the method: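 Acute exposure of mature rat cortical networks (DIV 13 or 15) grown on microelectrode arrays to 0.03-40 uM compound. Mean burst duration compared with the 40-min pre-dose baseline over a 40-min post-dose recording at 37 C.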

[8] = CCTE_Shafer_MEA_acute_per_burst_spike_number_mean: CCTE's Neural Acute Assay for Average Number of Spikes Per Burst, Shafer Lab (AID 2284015);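 also: hits are decreases in mean spikes per burst versus baseline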
Summary of the method: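 Primary rat cortical neurons on 48-well MEA plates, treated on DIV 13 or 15 at 0.03-40 uM. Spontaneous activity recorded 40 min before and 40 min after compound at 37 C; percent change in mean spikes per single-electrode burst per well, fitted in the loss direction versus DMSO.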

[9] = CCTE_Shafer_MEA_acute_interburst_interval_mean: CCTE's Neural Acute Assay for Mean Interburst Interval, Shafer Lab (AID 2284016);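 also: percent change of mean interburst interval versus each well's own pre-dose baseline; curves fitted for decrease in interburst interval relative to DMSO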
Summary of the method: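 Primary rat cortical neurons on 16-electrode MEA wells were recorded 40 min at baseline on DIV 13 or 15, then 40 min after compound (0.03-40 uM), at 37 C. Value is percent change in mean interburst interval per well, DMSO as negative control.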

[10] = CCTE_Shafer_MEA_acute_burst_percentage_mean: CCTE's Neural Acute Assay for Percentage of Spikes in a Burst, Shafer Lab (AID 2284017)
Summary of the method: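 Primary rat cortical neurons on 16-electrode MEA wells; 40 min baseline recorded at DIV 13 or 15, then 40 min after compound (0.03-40 uM) at 37 C. Well-mean fraction of spikes in single-electrode bursts; percent change from baseline, DMSO as negative control.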

[11] = CCTE_Shafer_MEA_acute_burst_percentage_std: CCTE's Neural Acute Assay for Standard Deviation of Burst Percentage, Shafer Lab (AID 2284018);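 also: fitted in the negative direction so actives lower burst percentage SD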
Summary of the method: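 Primary rat cortical neurons on 16-electrode MEA wells were recorded 40 min at baseline (DIV 13 or 15), then 40 min after compound (0.03-40 uM), at 37 C. Well value is SD across electrodes of spikes-in-bursts/total spikes; endpoint is percent change, DMSO-referenced.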

[12] = CCTE_Shafer_MEA_acute_per_network_burst_spike_number_mean: CCTE's Neural Acute Assay for Average Number of Spikes in a Network Burst, Shafer Lab (AID 2284019);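 also: curve fitted for loss of signal so actives reduce spikes per network burst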
Summary of the method: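 Acute exposure of rat primary cortical networks (DIV 13/15) on MEAs; adaptive spike detection at 8x rms noise, 37 C. Percent change in spikes per network burst after 40 min with compound (0.03-40 uM), negative direction vs DMSO.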

[13] = CCTE_Shafer_MEA_acute_per_network_burst_spike_number_std: CCTE's Neural Acute Assay for Standard Deviation of Number of Spikes in a Network Burst, Shafer Lab (AID 2284020);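 also: fitted for decrease in spike-number SD versus DMSO so actives lower it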
Summary of the method: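 Acute MEA exposure, rat cortical neurons, 0.03-40 uM. Per-well % change versus own baseline; DMSO as negative control.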

[14] = CCTE_Shafer_MEA_acute_per_network_burst_electrodes_number_mean: CCTE's Neural Acute Assay for Mean Number of Electrodes in a Network Burst, Shafer Lab (AID 2284021);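 also: curves fitted for decreases only so hits reduce electrodes per burst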
Summary of the method: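 Rat primary cortical neurons on 48-well MEAs, DIV 13 or 15, were treated at 0.03-40 uM. Spikes were detected at 8x rms noise and recorded at 37 C. The mean electrodes per network burst in a 40 min exposure recording was expressed as percent change from a 40 min baseline.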

[15] = CCTE_Shafer_MEA_acute_network_burst_percentage: CCTE's Neural Acute Assay for Percentage of Network Bursts, Shafer Lab (AID 2284022);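 also: curves fitted for loss so actives lower network burst percentage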
Summary of the method: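 Rat primary cortical neuron networks on 48-well MEA plates, DIV 13 or 15, treated acutely with compound (0.03-40 uM, at least three wells). Percent of spikes within network bursts compared between 40-min recordings before and during exposure at 37 C, expressed as percent change.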

[16] = CCTE_Shafer_MEA_acute_cross_correlation_area: CCTE's Neural Acute Assay for Area of Cross Correlation, Shafer Lab (AID 2284024);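 also: curves fitted for loss of cross-correlation area so actives lower synchrony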
Summary of the method: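 Rat primary cortical neurons on 48-well MEA, DIV 13 or 15; compounds 0.03-40 uM. Baseline and post-exposure 40 min recordings at 37 C; percent change in area under pooled inter-electrode cross-correlation near zero lag, relative to DMSO.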

[17] = CCTE_Shafer_MEA_acute_cross_correlation_HWHM: CCTE's Neural Acute Assay for Cross Correlation at Half Width at Half Maximum, Shafer Lab (AID 2284026);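 also: spontaneous network firing of rat primary cortical neurons on multiwell microelectrode arrays; percent change per well from pre-dose baseline in spike cross-correlogram half width; hits are a decrease in cross-correlogram half width relative to DMSO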
Summary of the method: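 Rat primary cortical neurons on 48-well MEA plates; 40-min baseline and 40-min post-exposure recordings at 37 C on DIV 13 or 15, compounds 0.03-40 uM. Spikes detected at 8x rms noise; percent change in cross-correlogram HWHM per well vs baseline.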

[18] = CCTE_Shafer_MEA_acute_synchrony_index: CCTE's Neural Acute Assay for Synchrony, Shafer Lab (AID 2284027);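 also: network synchrony index of spontaneous spiking in primary rat cortical neurons on MEAs; fitted for loss of signal so actives lower synchrony relative to DMSO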
Summary of the method: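 Plates equilibrated 20 min at 37 C, baseline recorded 40 min, compound (0.03-40 uM) added, then 40 min more recorded. Cells: primary rat cortical neurons, DIV 13 or 15. Per-well synchrony index change analysed in negative direction against DMSO.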

[19] = CCTE_Shafer_MEA_dev_firing_rate_mean: CCTE's Neural Network Formation Assay for Mean Firing Rate, Shafer Lab (AID 2284031)
Summary of the method: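 Steps: seed rat cortical cells (1.5 x 10^5/well) with laminin on PEI-coated MEA; dose day 0; record DIV 5/7/9/12, full media and compound exchange after DIV 5 and 9 recordings; compute well-mean firing rate AUC.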

[20] = CCTE_Shafer_MEA_dev_per_burst_spike_percent: CCTE's Neural Network Formation Assay for Percent of Spikes in a Burst, Shafer Lab (AID 2284032);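 also: fitted as a decrease in burst spike percentage below DMSO baseline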
Summary of the method: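 Value is trapezoidal AUC over recordings on days 5, 7, 9 and 12 of the well-mean fraction of spikes falling in single-electrode bursts; rat cortical cultures exposed continuously from plating, treatment renewed DIV 5 and 9, fitted downward against DMSO.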

[21] = CCTE_Shafer_MEA_dev_active_electrodes_number: CCTE's Neural Network Formation Assay for Number of Active Electrodes, Shafer Lab (AID 2284040; active = hit-call score of the fitted dose curve at least 0.9, where 1 is the maximum;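 also: potency for loss of active electrodes versus DMSO so lower counts are hits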)
Summary of the method: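 Counts electrodes per well firing at least 5 spikes/min, recorded on days 5, 7, 9 and 12 in rat cortical cultures dosed continuously from plating (treatment refreshed DIV 5, 9). Value is the area under the curve over recordings, fitted downward relative to DMSO.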

[22] = CCTE_Shafer_MEA_dev_burst_rate: CCTE's Neural Network Formation Assay for Burst Rate, Shafer Lab (AID 2284042)
Summary of the method: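 Rat primary cortical cultures on PEI/laminin MEA; compound from plating, re-dosed at DIV 5, 9 media change. Single-electrode bursts/recording length, well mean of active electrodes; AUC over DIV 5–12 recordings; loss-of-signal vs DMSO.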

[23] = CCTE_Shafer_MEA_dev_bursting_electrodes_number: CCTE's Neural Network Formation Assay for Number of Bursting Electrodes, Shafer Lab (AID 2284043; active = hit-call score of the fitted dose curve at least 0.9, where 1 is the maximum;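 also: potency is for loss of bursting electrodes relative to DMSO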)
Summary of the method: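 Counted: electrodes with burst rate ≥1 per 2 min in each well. Cells: primary rat cortex, 1.5 x 10^5/well, on 16-electrode MEA wells. Exposure: DIV 0–12, compound renewed DIV 5 and 9. Recording days 5, 7, 9, 12; AUC vs DMSO baseline.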

[24] = CCTE_Shafer_MEA_dev_per_burst_interspike_interval: CCTE's Neural Network Formation Assay for Burst Interspike Interval, Shafer Lab (AID 2284044);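 also: potency for a decrease of within-burst interspike interval below DMSO level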
Summary of the method: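 Primary rat cortical neurons on 48-well MEA plates, exposed from day 0 through day 12, treatment renewed at DIV 5 and 9. Within-burst interspike interval recorded days 5, 7, 9, 12, well-averaged, summarised as AUC; negative fit versus DMSO.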

[25] = CCTE_Shafer_MEA_dev_interburst_interval_mean: CCTE's Neural Network Formation Assay for Mean Interburst Interval, Shafer Lab (AID 2284046);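 also: well-mean interburst interval of bursting electrodes as AUC over four recording days; curve fitted for decrease in interburst interval relative to DMSO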
Summary of the method: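 Rat cortical neurons, 1.5 x 10^5 cells/well, 48-well MEA; compound from day 0 through DIV 12, media and treatment renewed DIV 5/9. Recordings DIV 5, 7, 9, 12; well-mean interburst interval → trapezoidal AUC, loss direction vs DMSO.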

[26] = CCTE_Shafer_MEA_dev_inter_network_spike_interval_mean: CCTE's Neural Network Formation Assay for Mean Inter-network Spike Interval, Shafer Lab (AID 2284047)
Summary of the method: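 Primary rat cortical neurons on PEI-coated 48-well MEAs (16 electrodes/well) were exposed from plating day 0 to DIV 12, with dosing renewed at DIV 5 and 9. Recordings at DIV 5, 7, 9, 12 were collapsed by trapezoidal AUC, loss-of-signal fit vs DMSO.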

[27] = CCTE_Shafer_MEA_dev_network_spike_number: CCTE's Neural Network Formation Assay for Number of Network Spikes, Shafer Lab (AID 2284048);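 also: synchronized bursts across electrodes counted on days 5 7 9 12 and integrated as AUC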
Summary of the method: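 Extracellular recordings from 16-electrode wells track network formation in rat cortical cultures under continuous treatment from plating. The endpoint is network spike number, expressed as AUC across DIV 5–12 relative to DMSO vehicle.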

[28] = CCTE_Shafer_MEA_dev_network_spike_peak: CCTE's Neural Network Formation Assay for Mean Number of Electrodes in Network Spike, Shafer Lab (AID 2284049);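 also: fitted for loss of signal meaning fewer electrodes in network spikes than DMSO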
Summary of the method: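 Continuous 12-day exposure of rat cortical cultures, starting at plating, on MEA plates. Endpoint: electrodes participating in network-spike peaks, AUC across DIV 5–12, DMSO as negative control.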

[29] = CCTE_Shafer_MEA_dev_network_spike_duration_std: CCTE's Neural Network Formation Assay for Standard Deviation of Network Spike Duration, Shafer Lab (AID 2284052);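 also: area under curve of spike duration SD across recording days 5 to 12; hits are decreases in network spike duration SD versus DMSO vehicle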
Summary of the method: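 Rat cortical cultures, 1.5 x 10^5 cells/well, exposed continuously from plating to DIV 12 with media/compound renewal at DIV 5, 9. Spontaneous activity recorded DIV 5/7/9/12, AxIS adaptive spike detector; AUC across days; negative direction vs DMSO.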

[30] = CCTE_Shafer_MEA_dev_per_network_spike_spike_number_mean: CCTE's Neural Network Formation Assay for Mean Number of Spikes in a Network Spike, Shafer Lab (AID 2284053)
Summary of the method: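 Rat cortical primary cultures on 48-well MEA; compound from day 0, re-dosed with full media change DIV 5, 9. Recorded DIV 5, 7, 9, 12; spikes in 0.05 s window at network-spike peak ÷ total network spikes; AUC; loss vs DMSO.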

[31] = CCTE_Shafer_MEA_dev_per_network_spike_spike_percent: CCTE's Neural Network Formation Assay for Percent of Spikes in a Network Spike, Shafer Lab (AID 2284054)
Summary of the method: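 Developing networks of rat cortical neurons are dosed at day 0 and recorded extracellularly four times up to day 12. The endpoint is the area under the curve of percent spikes in network spikes, fitted in the negative direction relative to DMSO.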

Measured: AC50

O=C1CC2(CCCC2)CC(=O)N1CCCCN1CCN(c2ncccn2)CC1
active: [12] 1.01 µM | [14] 2.98 µM | [20] 15 µM | [21] 9.97 µM | [23] 15 µM | [24] 2.98 µM | [28] 15 µM | [30] 21.6 µM
inactive: [1] | [2] | [3] | [4] | [5] | [6] | [7] | [8] | [9] | [10] | [11] | [13] | [15] | [16] | [17] | [18] | [19] | [22] | [25] | [26] | [27] | [29] | [31]
